{
  "source": "ChEMBL document CHEMBL4513136",
  "about": "“CO-ADD screening of CSIC (Spain) compounds”",
  "note": "Entries with a potency or affinity are not part of this list.",
  "data": [
    {"test_system": "Staphylococcus aureus", "details": "Concentration 32 ug.mL-1; ASSAY_TEST Inhibition of Bacterial Growth; detection method Absorption (OD600); MEDIA CAMHB; plate type 384well; NBS; CORNING #3640; time 18 hr", "units": {"Inhibition": "%"}, "values": [
      {"compound": "COc1ccc(OC)c(NC(=O)Nc2ccc(OC)cc2OC)c1", "Inhibition": 5.98},
      {"compound": "O=C(Nc1ccc(O)cc1O)Nc1cc(O)ccc1O", "Inhibition": 10.74},
      {"compound": "COc1ccc(OC)c(C(=O)/C=C/c2ccc(O)cc2)c1", "Inhibition": 10.84},
      {"compound": "O=C(OCc1ccccc1)N1C(=O)C(c2ccccc2NC(=O)C(F)(F)F)=C(O)C1Cc1ccccc1", "note": "(centres undefined)", "Inhibition": 36.54},
      {"compound": "O=C(/C=C/c1c[nH]c2ccc(O)cc12)c1cc(O)ccc1O", "Inhibition": 20.75},
      {"compound": "O=C(Cc1cc(O)ccc1O)Nc1cc(O)ccc1O", "Inhibition": 22.67},
      {"compound": "COc1ccc(OC)c(CC(=O)Nc2cc(OC)ccc2OC)c1", "Inhibition": 27.17},
      {"compound": "Oc1ccc(-n2cc(-c3cc(O)ccc3O)nn2)cc1", "Inhibition": 19.08},
      {"compound": "O=C(Cc1cc(O)ccc1O)Nc1ccc(O)cc1O", "Inhibition": 17.97}
    ]}
  ]
}
